These results are taken from PubChem BioAssay (NCI).

The panel holds about 83,000 compounds, 20% with a hit somewhere; the sample as a whole holds those more often.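 Assay: single dose, 48 h. Readout: percent growth (0 = no net growth; negative = cell death). Active: <10.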 The source made the active and inactive calls.

The test system of the experiment is MDA-MB-468 breast. The experiment in a line: NCI-60 one-dose screen, 48 h (100 = growth as untreated, 0 = no growth, -100 = all killed). Particulars: 10 µM unless noted.
With `COc1ccc(-c2cc(-c3ccc(Cl)cc3)c(C#N)c(=O)n2Cc2ccc(C(=O)O)cc2)cc1`, the growth was 73.7% (inactive).
As to `CCn1cc(C(=O)O)c(=O)c2cnc(N3CCCC3)nc21`, the growth was 99.2% (inactive).
Then `CCOC(=O)NCCCC(=O)NCCc1ccccc1`, with 105% (inactive); and `CS(=O)(=O)c1ccc2c(c1)c1c(n2S(=O)(=O)c2ccc(Cl)cc2)CCCC1`, with 42.3% (inactive).
Then `COC(=O)c1nc(=S)[nH]c(C(=O)OC)c1C(=O)c1ccc2ccccc2c1`, with 90% (inactive); and `O=C1N=C(N2CCOCC2)S/C1=C\c1cn(-c2ccccc2)nc1-c1ccccc1`, with 83.3% (inactive); and `CC(=O)Nc1c(Cl)cc(Cl)c2c1Cc1cc([N+](=O)[O-])ccc1-2`, with 94.9% (inactive).
For the compound `CCOc1cc2c(cc1OCC)C(c1cc(OC)c(O)cc1Cl)NCC2` (stereo not given), the growth was 61.4% (inactive).
For `CCN(CC)CCCN1C(=O)c2c(c(C)c3c(oc4ccc(OC)cc43)c2C)C1=O`, the growth is 103% (inactive).
As for `CC1=CC(=O)c2cccc(NC3=NCCO3)c21`, the growth is 107% (inactive).
Then `CC(=O)c1cc2c(o1)C(=O)c1ccccc1C2=O`, with -40% (active); and `COc1ccc(-c2cc(/C=C3\C(=O)Nc4ccc(OC)cc43)[nH]n2)cc1`, with 19% (inactive); and `COc1ccc(Cn2c(Br)c3c(c2Br)-c2nc(NC(=O)c4ccc(OC)cc4)sc2CC3)cc1`, with 83.5% (inactive).
Consider `O=c1c2ccccc2nc(SCCN2CCCCC2)n1CCc1ccccc1`, for which the growth was 92% (inactive).
With `Cn1cc(-c2csc(-c3cn(C)c4ncccc34)n2)c2cc(F)cnc21`, the growth is -10.1% (active).
As for `COC(=O)CCCCC1=CCC2C(=O)C=C(O)C2C1` (stereo not given), the growth was 100% (inactive).
Then `CCNC(=O)Oc1ccc(/C(=C(\C)c2ccc(Cl)cc2)c2ccc(OCCN(CC)CC)cc2)cc1`, with 67.5% (inactive); and `O=C(NNc1cnccn1)c1nc2cc(F)ccc2n2cccc12`, with -21.7% (active).
Consider `COc1ccccc1C(=O)Nc1cccc(NC(=O)c2ccoc2C)c1`, for which the growth was 14% (inactive).
As to `CCC(N)(C(=O)O)c1ccc(F)cc1` (stereo not given), the growth was 105% (inactive).
Then `Cc1nc(Nc2ccccn2)sc1C(=O)/C=C/c1ccc(Cl)cc1`, with 16.4% (inactive).
Take `O=C(O)CCCN1C(=O)CSC1=S`: the growth was 99.3% (inactive).
As to `COc1cc2ncnc(Nc3ccc(F)c(Cl)c3)c2cc1OCC(=O)N1CCCCC1`, the growth is -41.9% (active).
As for `NS(=O)(=O)c1ccc(C(=O)N=Nc2c(O)[nH]c3c(F)cccc23)cc1`, the growth was 96.3% (inactive).
Then `CCOC(=O)Cc1csc2nc(-c3ccccc3)nn12`, with 108% (inactive).
Take `CCCCCCCCCCCCCCCCCCOP(=O)(O)O`: the growth is 108% (inactive).
Consider `c1ccc([I+]c2ccccc2)cc1`, for which the growth is 15.2% (inactive).
For `COc1ccc(C(c2ccc(OCCN(C)C)cc2)c2cc3ccccc3c3ccccc23)cc1` (stereo not given), the growth is 2.65% (active).
`O=C1NC(=O)C(Cc2ccc(OCc3ccc(-c4cc(F)c(F)c(F)c4)cc3)cc2)S1` (stereo not given): the growth is 53.4% (inactive).
For the compound `N#Cc1ccc(/C=C/c2cn(-c3ccccc3)nc2-c2cccc([N+](=O)[O-])c2)cc1`, the growth is 64.7% (inactive).
Turning to `O=C(N=Nc1c(O)[nH]c2ccccc12)c1oc2ccccc2c1CN1CCN(c2ccccc2)CC1`, the growth was -46% (active).
In the case of `CC(C)(C)C(CCc1ccc(Cl)cc1)N1CCN(C2CCCCC2)CC1` (stereo not given), the growth is 58.3% (inactive).
For `CCn1cc(-c2ccnc(NCCNS(=O)(=O)c3ccc(Br)cc3)c2)c(-c2cccc(OC)c2)n1`, the growth was 60.6% (inactive).
Turning to `CCOC(=O)Nc1ccc2c(c1)C(=O)N(CCOC)c1ccccc1O2`, the growth was 20.2% (inactive).
Take `CCCCCCCCCCCCCC1=NCC[N+]1(CCO)Cc1ccccc1` (stereo not given): the growth was -81.2% (active).
On to `CCc1ccc(-c2ccc(COc3ccc(CC4SC(=O)NC4=O)cc3)cc2)cc1` (stereo not given), for which the growth is 35.3% (inactive).
Then `Cc1nn(-c2ccc(Cl)cc2)c2nc3c(nc12)c(=O)oc1ccccc13`, with 125% (inactive); and `CCC(=O)Nc1ccc(-c2nc(-c3cccc(O)c3)c(-c3ccnc(Br)c3)[nH]2)cc1`, with 30.5% (inactive); and `Cc1cccc(NC2=C(C#N)C(=O)NC3(CCCC3)S2)c1`, with 101% (inactive).
On to `Cc1cc(C)c(S(=O)O)c(C)c1`, for which the growth is 106% (inactive).
